# From PubChem BioAssay AID1259313 (Sanford-Burnham Center for Chemical Genomics, 2017)
# The whole screen tested about 340,000 compounds, of which about 8,500 (2.5%) were called active. This is one part of a sample in which actives are shown more often than they occur. Values without a mark were called inactive.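 How the source made its calls: active means melting temperature shift of at least 10% of the positive control shift, at one fixed dose; inactive means the rest.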
# System: Glutamate receptor ionotropic, NMDA 3A (GRIN3A) ligand-binding domain
# Assay: binders of NR3A ligand-binding domain, primary screen, biophysical, differential scanning fluorimetry, uHTS (AID 1259313)
# Details: NR3A LBD differential scanning fluorimetry, at 25 µM, active compounds read high, 0% = protein alone, 100% = glycine-bound protein
row,SMILES,Tm shift relative to glycine control
1,CCCOC(=O)c1ccc(N2C(=O)c3ccccc3C2=O)cc1,-1.6%
2,COc1ccc(S(=O)(=O)NCC(c2ccco2)N2CCOCC2)cc1 (stereo unspecified),0.48%
3,COc1cc(/C=N/Nc2nc3ccccc3s2)ccc1O,20.7% (active)
4,CCOc1cc(/C=N/O)cc(Br)c1OC,10.5% (active)
5,O=C(Nc1cccc(F)c1)c1cc(-c2ccco2)nc2ccccc12,11.7% (active)
6,CCOC(=O)C1CCN(C(=O)COC(=O)C2CCN(S(=O)(=O)c3ccc4c(c3)OCCO4)CC2)CC1,-0.43%
7,O=C(NCCc1ccccc1Cl)C1CCC(=O)N(CCCc2ccccc2)C1 (stereo unspecified),3.05%
8,COc1ccc(C(=O)NCc2nnc(SCC(=O)Nc3cccc(OC)c3)o2)cc1,-1.39%
9,O=c1c(-c2ccc3c(c2)OCCO3)c(C(F)(F)F)oc2cc(O)cc(O)c12,6.01%
10,O=C(Nc1c(Br)cc2c(c1Br)Cc1cc([N+](=O)[O-])ccc1-2)C(Cl)Cl,-1.4%
11,COc1ccc(NC(=O)C(=O)NCC(=O)Nc2cccc(C(F)(F)F)c2)cc1,7.67%
12,C=CCn1c(C23CC4CC(CC(C4)C2)C3)n[nH]c1=S,0.44%
13,Clc1ccc(Cc2nnc(-c3cccs3)o2)cc1,-0.55%
14,CCc1ccc(CN(C)C(=O)C2CCC(=O)N(Cc3cccc(OC)c3)C2)nc1 (stereo unspecified),1.62%
15,CC[C@]12c3[nH]c4cc(CCC(=O)N(C)C)ccc4c3CCN1C(=O)[C@@H](CC(=O)NCC13CC4CC(CC(C4)C1)C3)C[C@@H]2C(=O)N1CCN(C(=O)C2CC2)CC1,-2.56%
16,Cc1ccc(/C=N/NC(=O)CN2CCN(Cc3ccccc3)CC2)s1,-1.47%
17,Cc1ccc(Nc2ccccc2N)cc1,0.92%
18,O=C(Nc1ccccc1C(=O)Nc1ccncc1)c1ccc([N+](=O)[O-])cc1,-13.8%
19,CCOCCCNC(=O)Cc1cc(=O)[nH]c(=O)[nH]1,-1.66%
20,O=c1c2ccccc2nc2n1C(CSCc1ccccc1)CS2 (stereo unspecified),-1.4%
21,COc1cc(OC)cc(C(=O)Nc2ccc(-c3nc4ccccc4o3)c(O)c2)c1,35.4% (active)
22,CC(C)c1cc(C(=O)N/N=C/C(Br)=C/c2ccccc2)n[nH]1,6.56%

row,SMILES,Tm shift relative to glycine control
1,COc1cccc(CNS(=O)(=O)c2ccc3c(c2)CC(C)N3C(C)=O)c1 (stereo unspecified),2.23%
2,Cc1ccc(-c2csc(-c3c[nH]c4ccccc34)n2)cc1,25.6% (active)
3,COc1ccc(/C=C/C(=O)OCC(=O)Nc2cccc(Oc3ccccc3)c2)c(OC)c1,1.79%
4,S=C(NCCCc1ccccc1)Nc1ccc(Br)cc1,10.2% (active)
5,COc1ccccc1C(=O)NC(=S)Nc1ccccc1N1CCCCC1,-4.34%
6,CCCC(=O)Nc1ccc(C(=O)N/N=C/c2ccc[nH]2)cc1,0.18%
7,NC(=O)Cn1cc(/C=N\NS(=O)(=O)c2ccccc2)c2ccccc21,-34.7%
8,CCOC(=O)Cc1ncccc1C(=O)Nc1ccc(OC)cc1,-0.6%
9,COc1cc(/C=C2\SC(=O)NC2=O)ccc1OCc1ccc(Cl)nc1,25.9% (active)
10,Cc1ccoc1C(=O)Nc1cccc(Oc2ccccc2)c1,-3.01%
11,O=C(Nc1ccc2c(c1)CCC2)c1cccc(S(=O)(=O)Nc2ccccc2Cl)c1,14.9% (active)
12,COC(=O)N/N=C/c1cn(CCCOc2ccc(C)cc2)c2ccccc12,12.8% (active)
13,O=C(CSc1nnc(-c2ccncc2)o1)NCc1ccc(Cl)cc1,1.65%
14,O=C(O)C#Cc1cccc2ccccc12,-2.09%
15,C=CCNC(=O)COC(=O)c1ccccc1C(=O)N(C)C1CCCCC1,-0.25%
16,CC(C)(C)NC(=O)c1cc(NC(=O)c2ccco2)cc(NC(=O)c2ccco2)c1,1.37%
17,CCC(=O)Nc1sc(C(=O)Nc2ccccc2)c(C)c1C(=O)OC,2.03%
18,CCC1(c2ccccc2)NC(=O)N(CC(=O)Nc2ccccc2C(=O)NC2CCCC2)C1=O (stereo unspecified),0.96%
19,Cc1cccc(C(=O)Nc2ccc(Oc3cnccn3)cc2)c1,1.77%
20,CCSc1nsc(NC(=O)Nc2cccc(C(C)=O)c2)n1,0.77%
21,CC(C)c1cc(N=O)cc(C(C)C)c1O,14% (active)
22,CCOC(=O)N1CCN(C(=O)COc2ccc(Br)cc2)CC1,10.1% (active)

row,SMILES,Tm shift relative to glycine control
1,CC(C)c1ccc(NC(=S)NC2CC3C=CC2C3)cc1 (stereo unspecified),0.48%
2,O=C(COc1ccc(S(=O)(=O)Nc2cccc(C(F)(F)F)c2)cc1)N1CCOCC1,-0.84%
3,NC(=O)c1oc2ccccc2c1NC(=O)Cc1ccccc1,-1.3%
4,Oc1cccc(C2c3[nH]c4ccccc4c3CCN2Cc2cnn(-c3ccccc3)c2)c1 (stereo unspecified),9.57%
5,CC(C)CN(C(=O)CN1CCN(S(=O)(=O)c2ccccc2)CC1)c1c(N)n(CC(C)C)c(=O)[nH]c1=O,-2.36%
6,Cc1cc(C)nc(NS(=O)(=O)c2ccc(N/C=C\C(=O)c3cccs3)cc2)n1,-2.02%
7,COc1ccc(NC(=O)c2cc(-c3cc(OC)c(OC)c(OC)c3)nc3ccccc23)c(OC)c1,1.42%
8,CCCOc1ccc(/C=N/NC(=O)C2CC2)c(OCCC)c1,0.85%
9,CCc1ccc(-c2nn(-c3ccccc3)cc2CSC(=N)N)cc1,-0.35%
10,CC(C)(C)N(CC#CCC(O)(c1ccccc1)C1CCCC1)CCO (stereo unspecified),14.9% (active)
11,O=C(O)c1cccc(NC(=O)c2cc(-c3cccc(Cl)c3)nc3ccccc23)c1,-12.1%
12,CC(C)(C)NC(=O)CN(Cc1cccs1)C(=O)CNS(=O)(=O)c1ccccc1,-2.34%
13,CCCn1c(N)c(N(CCOC)C(=O)C2CCCC2)c(=O)[nH]c1=O,0.34%
14,COC(=O)c1ccc(C2C3=C(Nc4nnnn42)c2ccccc2OC3)cc1 (stereo unspecified),-8.44%
15,COc1ccc(CC(=O)NCc2nnc(SCC(=O)Nc3nccs3)n2C)cc1,0.45%
16,Cc1cc(O)cc(O)c1C(=O)Cc1cnn(-c2ccccc2)c1,13.1% (active)
17,Cc1scc(C(=O)NNC(=S)NCC(C)C)c1C,-0.09%
18,Cc1ccc(NC(=O)Nc2ccccc2)c(Br)c1,-0.75%
19,Cc1ccc(COc2ccc(C(=O)NN)cc2)cc1,-4.77%
20,CCOC(=O)c1ccc(NC(=O)CS(=O)(=O)c2cn(CC)c3ccccc23)cc1,-11.8%
21,Cc1cc2c(cc1C)[n+](C)cn2CC(O)COCC1CC=CCC1 (stereo unspecified),11.6% (active)
22,Cc1ccc(Cc2cncc(O)c2)cc1S(=O)(=O)O,0.09%

row,SMILES,Tm shift relative to glycine control
1,COc1cccc(OC)c1C(=O)OCC(=O)/C(C#N)=C(\C)N,-2%
2,O=C(CN1CCOCC1)Nc1c2c(nc3c1CCC3)CCC2,10.2% (active)
3,Nc1c(-c2ccc(F)cc2)cnn1C1CCS(=O)(=O)C1 (stereo unspecified),-1.17%
4,O=C1CC(c2c(F)cccc2Cl)C(n2cncn2)C(O)=C1C1NCCc2ccccc21 (stereo unspecified),-0.39%
5,CC(C)(C)C(=O)Nc1cccc(-c2ccc[nH]2)n1,11.2% (active)
6,O=c1cc(-c2ccccc2)[nH]c2cc(F)ccc12,-1.79%
7,CCOC(=O)N1CCN(S(=O)(=O)c2ccc(Br)cc2)CC1,-0.87%
8,Cc1ccc(-c2cccc([C@H]3[C@@H]4C=CC[C@@H](C)[C@@H]4C(=O)N3Cc3ccccc3)c2)cc1,15.4% (active)
9,CC(/C=N/NC(=O)c1cc(-c2ccc3ccccc3c2)n[nH]1)=C\c1ccco1,16.4% (active)
10,CCCN(CCC)c1c([N+](=O)[O-])c(=O)oc2ccccc12,-4.15%
11,CC1(C)O[C@@H]2CC3C4C[C@H](F)C5=CC(=O)C=CC5(C)C4C(O)CC3(C)[C@]2(C(=O)CO)O1 (stereo partly specified),-0.79%
12,N/C(=N\S(=O)(=O)c1cc(C(F)(F)F)cc(C(F)(F)F)c1)c1cccs1,-1.45%
13,CCCCNC(=O)CSc1nc2ccc(NC(=O)CSc3nnc(COc4ccccc4C)n3C)cc2s1,-6%
14,Brc1ccc(-c2nnc(-c3ccccc3)o2)o1,-0.09%
15,O=C(COC(=O)c1cc(-c2cccs2)nn1-c1ccccc1)Nc1cc([N+](=O)[O-])ccc1Cl,-1.02%
16,COc1ccccc1NC(=O)Nc1nnc(Cc2ccc(F)cc2)s1,-6.85%
17,O=C1COc2ccc(C(=O)COC(=O)c3ccccc3Cl)cc2N1,0%
18,Cc1nc2ccc(NC(=S)N3CCC(C)CC3)cc2nc1C,-0.26%
19,COC(=O)C(NS(=O)(=O)c1ccc(F)cc1)c1ccccc1 (stereo unspecified),0%
20,CCCOn1c(-n2nc(C)cc2C)nc2ccccc2c1=O,1.18%
